Each structure is given as a SMILES string. Active and inactive are the calls of the source. Entries that show only a call come without a potency. Calls come from the whole dose curve; as a rule, active = well fitted cell-killing curve with a large enough effect in the repeat runs; inconclusive = weak or mixed curves, or effect the other way; inactive = flat fitted curve, though single readings scatter. Starred links: 1 amine or outer side, 2 acyl side, 3 side chain; linkers in the order of their positions; H or OH if unused. Positions of bridges follow the written chain, without caps; N, C: chain ends. Non-standard residues stand in square brackets, D forms with d. Residues, ends and D or L forms follow the SMILES beside them. Chains are numbered I, II in the order given. Actinocin(9to1) = Cc1c2oc3c(C)ccc(C(=O)[*:1])c3nc-2c(C(=O)[*:2])c(N)c1=O; NMeV = CN[C@H](C(=O)O)C(C)C; Sar = CNCC(=O)O
Potency is the fitted concentration of half-maximal effect.

The assay is described as follows: qHTS assay to identify small molecule HDAC inhibitors - cell viability counter screen (AID 1259365). Note: nearly all actives have a fitted effect of over 50% in size. The following applies: HCT-116 viability, CellTiter-Glo ATP luminescence, 2 h; series mostly up to 92.4 µM; activity change, negative = cytotoxicity: at the top concentration. An excerpt:
U.S. Tox21 Program National Center for Advancing Translational Sciences [NCATS] NIH Chemical Genomics Center [NCGC] U.S. Environmental Protection Agency [EPA] National Institutes of Environmental Health Sciences [NIEHS] National Toxicology Program [NTP] U.S. Food and Drug Administration [FDA] Tox21 Assay Overview: Histone deacetylases (HDACs) are a group of epigenetic enzymes that regulate gene expression by histone deacetylation. HDACs are capable of introducing epigenetic modifications and such aberrations contribute to the onset and progression of several human diseases, thus making HDACs a popular therapeutic target. For identifying endogenous class I/II HDAC inhibitors a homogenous, luminogenic HDAC I/II cell based assay was used to measure the relative activity of class I and II HDACs from cells. Wild type HCT-116 cells were used to screen Tox21 compound libraries for identifying class I/II HDAC inhibitors.
Tox21 Assay Protocol Summary: HCT-116 cells were dispensed at 1,500 per well in 5uL of culture medium into white solid bottom 1536-well plates (Greiner Bio-One, Monroe, NC) using a Multidrop Combi (Thermo Scientific, Waltham, MA) dispenser. The assay plates were incubated at 37 C and 5% CO2 for an overnight, and then 23nL of compounds dissolved in DMSO and positive control were transferred using a Pintool station (Wako, San Diego, CA). The assay plates were incubated at 37C and 5% CO2 for 2hr. After compound treatment, 4uL of CellTiter-Glo reagent (Promega Corporation, Madison, WI) was added to each well of the assay plates using Flying Reagent Dispenser (FRD, Aurora Discovery, San Diego, CA) and incubated the assay plates at room temperature for 30min. The luminescence signal was quantified using a ViewLux plate reader (Perkin Elmer, Shelton, CT).
Take `CCCCCCCCCCCC[N+](C)(C)C`: the Potency result was “inactive”.
Still for that read-out and setting: the entry for `CCOc1ccc2c(c1)C(C)=CC(C)(C)N2` is “inactive”.
`CCn1cc(C(=O)O)c(=O)c2cc(F)c(N3CCNC(C)C3)c(F)c21` (stereo not given): the “activity change, negative = cytotoxicity” value was -2.29% [at 42.5 µM] (inactive).
On the same count and under the same terms, the figure for `CCC(CO)(CO)COCC(CC)(CO)CO` is 4.29% (inactive).
Turning to `O=S(=O)(O)c1ccc2nc(-c3ccccc3)[nH]c2c1`, the Potency was 23.2 µM (active).
In the case of `CCN1CCCC1CNC(=O)c1cc(S(=O)(=O)CC)c(N)cc1OC` (stereo not given), the “activity change, negative = cytotoxicity” value is -0.498% [at 42.5 µM] (inactive).
Take `CO[Si](OC)(OC)c1ccccc1`: the “activity change, negative = cytotoxicity” value was 1.05% (inactive).
`c1ccc2c(c1)CCCC2C1=NCCN1` (stereo not given): the “activity change, negative = cytotoxicity” value was -2.51% [at 42.5 µM] (inactive).
The same measure, in the same setting: the figure for `CCCCC/C=C/CC1CC(=O)OC1=O` (stereo not given) is 0.859% (inactive).
On to `Cc1ccnc2c1NC(=O)c1cccnc1N2C1CC1`, for which the Potency entry was “inactive”.
For the compound `CC(C)(C)NCC(O)c1cc(O)cc(O)c1` (stereo not given), the “activity change, negative = cytotoxicity” value is -0.476% [at 42.5 µM] (inactive).
As to `CCc1ccc(C(c2ccc(CC)cc2)C(Cl)Cl)cc1`, the Potency entry was “inactive”.
Same read-out and setting: the entry for `Cc1cccc(O)c1C` is “inactive”.
Turning to `C[N+]1([O-])CCOCC1`, the “activity change, negative = cytotoxicity” value is 0.798% (inactive).
`C/C=C/c1ccc(OCC)c(O)c1`: the Potency result is “inactive”.
The same measure, in the same setting: the entry for `CC[C@H]1CN2CCc3cc(OC)c(OC)cc3[C@@H]2C[C@@H]1C[C@H]1NCCc2cc(OC)c(OC)cc21` is “inactive”; for `CC(C)(C)NC(=O)[C@@H]1CN(Cc2cccnc2)CCN1C[C@@H](O)C[C@@H](Cc1ccccc1)C(=O)N[C@H]1c2ccccc2C[C@H]1O` it is “inactive”.
Still for that read-out and setting: the entry for `NNCCc1ccccc1` is “inactive”.
Still for that read-out and setting: the entry for `CCc1cc(C(C)(C)C)c(O)c(C(C)(C)C)c1` is “inactive”.
Regarding `Nc1ccc(O)cc1`, the “activity change, negative = cytotoxicity” value is 4.66% [at 42.5 µM] (inactive).
Turning to `c1ccc2n[nH]nc2c1`, the Potency entry was “inactive”.
Take `COC(=O)[C@H]1[C@H]2C[C@@H]3c4[nH]c5cc(OC)ccc5c4CCN3C[C@H]2C[C@@H](OC(=O)c2cc(OC)c(OC)c(OC)c2)[C@@H]1OC`: the Potency entry is “inactive”.
With `CC(C)C(=O)c1c(C(C)C)nn2ccccc12`, the “activity change, negative = cytotoxicity” value was -1.57% [at 42.5 µM] (inactive).
For the compound `CC(C)(c1ccccc1)c1ccc(Nc2ccc(C(C)(C)c3ccccc3)cc2)cc1`, the Potency result is “inactive”.
Still for that read-out and setting: to `CCCCCC(=O)O[C@]1(C(C)=O)CC[C@H]2[C@@H]3CCC4=CC(=O)CC[C@]4(C)[C@H]3CC[C@@]21C` belongs “inactive”.
As to `C1COC(NC(C2CC2)C2CC2)=N1`, the “activity change, negative = cytotoxicity” value is -0.361% [at 42.5 µM] (inactive).
`NCCCCCC(=O)O`: the “activity change, negative = cytotoxicity” value is 0.116% [at 42.5 µM] (inactive).
Turning to `O=C1OC2(c3ccc(O)cc3Oc3cc(O)ccc32)c2ccccc21`, the Potency result was “inactive”.
In the case of `COc1ccc(CCN2CCC(Nc3nc4ccccc4n3Cc3ccc(F)cc3)CC2)cc1`, the “activity change, negative = cytotoxicity” value was -1.9% [at 42.5 µM] (inactive).
The same measure, in the same setting: to `CCOC(=O)C(C)C(C)=O` (stereo not given) belongs 0.239% (inactive).
For `CC(=O)OCCOCCOCCOC(C)=O`, the Potency result is “inactive”.
Consider `CC(=O)OCC1=C(C(=O)O)N2C(=O)[C@@H](NC(=O)Cc3cccs3)[C@H]2SC1`, for which the “activity change, negative = cytotoxicity” value is 3.64% [at 42.5 µM] (inactive).
In the case of `CCCCOCCOC(=O)c1ccccc1C(=O)OCCOCCCC`, the Potency result was “inactive”.
In the case of `Cc1c(O)cccc1C(=O)N[C@@H](CSc1ccccc1)[C@H](O)CN1C[C@H]2CCCC[C@H]2C[C@H]1C(=O)NC(C)(C)C`, the Potency entry was “inactive”.
The same measure, in the same setting: to `O=C(Oc1ccccc1)c1ccccc1O` belongs “inactive”.
On to `NC(=Nc1ccccc1)Nc1ccccc1`, for which the Potency result was “inactive”.
Same read-out and setting: to `Cc1c2oc3c(C)ccc(C(=O)N[C@@H]4C(=O)N[C@H](C(C)C)C(=O)N5CCC[C@H]5C(=O)N(C)CC(=O)N(C)[C@@H](C(C)C)C(=O)O[C@@H]4C)c3nc-2c(C(=O)N[C@@H]2C(=O)N[C@H](C(C)C)C(=O)N3CCC[C@H]3C(=O)N(C)CC(=O)N(C)[C@@H](C(C)C)C(=O)O[C@@H]2C)c(N)c1=O` (I: T[dV]P[Sar][NMeV] / II: T[dV]P[Sar][NMeV]; ester I:1-I:C, II:1-II:C; linker I:N-II:N via Actinocin(9to1)) belongs “inactive”.
The same measure, in the same setting: the entry for `C=C(C)C(=O)O` is “inactive”; for `Nc1nc(=S)c2[nH]cnc2[nH]1` it is “inactive”.
On the same count and under the same terms, the entry for `Cc1cccc2n[nH]nc12` is “inactive”.

(Values after PubChem BioAssay (Tox21).)
